Data taken from PubChem BioAssay (Tox21).
Where “and” joins values, the source holds several entries; their conditions need not be identical. Identical values can stand only once. Inconclusive results are not listed. Values without a mark were called inactive. Calls of active or inactive are those of the source. Calls follow the shape of the dose curve; as a rule, active = well fitted cell-killing curve with a large enough effect in the repeat runs; inconclusive = weak or mixed curves, or effect the other way; inactive = flat fitted curve, though single readings scatter.

Assay: qHTS RealTime-Glo MT Cell Viability Assay in HEK293 cells - 40 hour (AID 1224874); also: nearly all actives have a fitted effect of over 50% in size
Details: RealTime-Glo luminescence; max response: hits give low values
From the text: U.S. Tox21 Program National Center for Advancing Translational Sciences [NCATS] NIH Chemical Genomics Center [NCGC] U.S. Environmental Protection Agency [EPA] National Institutes of Environmental Health Sciences [NIEHS] National Toxicology Program [NTP] U.S. Food and Drug Administration [FDA] Tox21 Assay Overview: Measure of cell viability is critical in the cell-base assay. Analysis of cell viability is necessary for the characterization of cell responses to cytotoxic drugs and environmental stress. A RealTime-Glo MT Cell Viability Assay to monitor cell viability in real time of continues cell culture during 40 hours of compound treatment was used to screen Tox21 10K library compounds in Hek293 cells. The RealTime-Glo MT Cell Viability Assay is a nonlytic, homogeneous, bioluminescent method to measure cell viability in real time using a simple, plate-based method. The assay involves adding NanoLuc luciferase and a cell-permeant prosubstrate to cells in culture. Viable cells reduce the proprietary prosubstrate to generate a substrate for NanoLuc luciferase. This substrate diffuses from cells into the surrounding culture medium, where it is rapidly used by the NanoLuc Enzyme to produce a luminescent signal. The signal correlates with the number of viable cells, making the assay well suited for cytotoxicity studies.
Tox21 Assay Protocol Summary: The mixture of Hek293 cell suspension and reagents were dispensed at 600cells/6 ul/well in 1536-well tissue culture treated black solid bottom plates using a Multidrop dispenser. After the assay plates were incubated at a 37 C/5% CO2 incubator for 5 hours, 23 nL of compounds dissolved in DMSO, positive and negative controls was transferred to the assay plate by a pintool work station. The plates were incubated at 37 C for 40 hours. The luminescence intensity were measured at 0h, 8h, 16h, 24h, 32h and 40h time points using ViewLux plate reader during compound treatment.
% is scaled to controls: 0 for no effect and ±100 for the full control effect; potency is read from the fitted curve at half-maximal effect.

SMILES | max response | Potency
O=C(NC(=O)c1cc(F)c(F)cc1Cl)Nc1cc(F)ccc1N1CCC(C(=O)O)CC1 | 19.9% | –
CC(=O)NNc1ccccc1 | 2.64% | –
COCc1cnc(C2=NC(C)(C(C)C)C(=O)N2)c(C(=O)O)c1 (stereo not given) | 9.64% | –
Cc1nc(N(C)C)nc(OC(=O)N(C)C)c1C | 2.7% | –
C[C@]12C=CC3=C4CCC(=O)C=C4CC[C@H]3[C@@H]1CC[C@@H]2O | -25.8% | –
CCOP(=S)(OCC)Oc1ccc(S(C)=O)cc1 (stereo not given) | 6.56% | –
O=P(OCC(Br)CBr)(OCC(Br)CBr)OCC(Br)CBr (stereo not given) | – | 27.9 µM (active)
C=CC(C)(CCC=C(C)C)OC(=O)c1ccccc1N (stereo not given) | -1.39% | –
CCCN(CCC)C(=O)Cc1c(-c2ccc(Cl)cc2)nc2ccc(Cl)cn12 | – | 5.35 µM (active)
Cc1ccc(N)c(C)c1 | 4.9% and -12.6% | –
O=C(Cc1ccccc1)OCCc1ccccc1 | 2.91% | –
C[N+](C)(C)CC1CO1 (stereo not given) | 5.73% | –
C=CC(=O)NC(C)(C)CC(C)=O | 3.92% | –
CCCCCl | 1.53% | –
NCCc1cc(O)c(O)cc1O | -1.21% | –
CC(C)(C)NCC(O)c1cc(Cl)c(N)c(C(F)(F)F)c1 (stereo not given) | 3.67% | –
CCOC(=O)NC(O)C(Cl)(Cl)Cl (stereo not given) | 7.58% | –
C[C@H](N)[C@H](O)c1ccc(O)c(O)c1 | -2.61% | –
CCCCC#N | -2.33% | –
CC(C)c1ccc(NC(=O)N(C)C)cc1 | 3.89% | –

SMILES | max response | Potency
COc1ccccc1N1CCNCC1 | -1.42% | –
CCOP(=O)(SC(C)CC)N1CCSC1=O (stereo not given) | 15% | –
C[N+](C)(C)CCOC(=O)C(O)(c1ccccc1)c1ccccc1 | 0.291% | –
FC(F)OC(F)(F)C(F)Cl (stereo not given) | 8.01% | –
CC(C)OC(=O)Cc1ccccc1 | 5.49% | –
CC(C)CCON=O | 0.253% | –
O=C(O)C(O)C(O)C(=O)O (stereo not given) | -0.119% | –
CC(C)C1(C)N=C(c2ncccc2C(=O)O)NC1=O (stereo not given) | 1.4% | –
CC1(C)[C@H](C(=O)O[C@H](C#N)c2cccc(Oc3ccccc3)c2)[C@@H]1C=C(Br)Br | -8.94% and -16.3% | –
C=CCN1C[C@H](C)N([C@H](c2ccc(C(=O)N(CC)CC)cc2)c2cccc(OC)c2)C[C@H]1C | – | 19 µM (active)
Clc1ccc(Cl)c(Cl)c1 | -1.09% and 2.8% | –
N#CC(C#N)=Cc1ccc(O)c(O)c1 | -6.83% | –
NC(=S)c1c(Cl)cccc1Cl | -2.31% | –
C1CS1 | 12% | –
CN(C)C(=O)Nc1cccc(OC(=O)NC(C)(C)C)c1 | -14.3% | –
C[C@H]1[C@@H]2Cc3ccc(O)cc3[C@@]1(C)CCN2C | -5.05% | –
Cc1cccc(C)c1NC1=NCCCS1 | 0.136% | –
CCCSP(=S)(OCC)Oc1ccc(SC)cc1 (stereo not given) | 3.34% | –
O=C(N[C@H]1CN2CCC1CC2)c1ccc2c(c1)OCCO2 | 0.421% | –
CCCCOC(=O)CCC(=O)OCCCC | 3.34% | –
